From PubChem BioAssay
Sfp PPTase inh – blocks B. subtilis Sfp PPTase activity | Q9F4F7 | Biochemical Sfp PPTase activity, qHTS | Potency, µM, most hits filed as inhibitors | 310,000 tested, 3.5% active | AID 1490;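 further: the enzyme is Sfp with the accession as filed and its product quenches rhodamine fluorescence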
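After 15 min at room temperature with compound, 15 nM Sfp received 5 uM rhodamine-CoA plus 12.5 uM BHQ-2-ybbR (50 mM Hepes pH 7.6, 10 mM MgCl2). Rate came from the fluorescence difference over 30 min, ex 525/em 598 nm.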
JMJD2A Tudor – blocks the human JMJD2A Tudor domain. O75164. AlphaScreen JMJD2A-Tudor / H3K4me3 peptide binding. Potency, µM (series often up to 114 µM), most hits filed as inhibitors. 390,000 tested, 4.4% active. AID 504339; further: nearly all actives have a fitted effect of over 50% in size
HP1b binding inh – blocks HP1-beta chromodomain binding to methylated histone tails | AlphaScreen HP1-beta / biotin-H3K9me3 peptide binding | Potency, µM (titrated, usually from 114 µM), hits mostly inhibitors | 390,000 tested, 0.56% active; further: nearly all actives have a fitted effect of over 70% in size
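HP1-beta protein (50 nM final) preincubated 30 min at room temperature with biotinylated H3(1-18)K9me3 peptide (50 nM) in PBS pH 7.4, 0.01% Tween-20, then compound added for 30 min. AlphaScreen streptavidin donor/nickel chelate acceptor beads (10 ug/mL final), 30 min dark, luminescence read.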
G9a block – inhibitors of human histone lysine methyltransferase G9a; AID 504332; G9a H3K9 monomethylation, AlphaScreen, 2 h; Q96KQ7; 350,000 tested, 8.8% active; Potency, µM (doses to about 102 µM), hits mostly inhibitors; further: nearly all actives have a fitted effect of over 75% in size
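AlphaScreen detection with an anti-monomethyl H3K9 antibody quantified product after a 2 h room-temperature reaction containing 500 nM biotinylated H3K9 peptide, 20 µM SAM and 20 nM enzyme, which had been preincubated 15 min with compound.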
BAZ2B inh – blocks human BAZ2B; Q9UIF8; AlphaScreen BAZ2B-H3K14Ac peptide displacement; Potency, µM (highest dose often 114 µM), usual class: inhibitors; 360,000 tested, 4.4% active; further: nearly all actives have a fitted effect of over 60% in size
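Inhibition is scored as reduced AlphaScreen emission. The BAZ2B/b-H3(5-23)K14Ac complex (50 nM each) in PBS pH 7.4, 0.01% Tween-20 meets compound (up to 110 uM) for 30 min at RT before bead addition.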
L3MBTL1 inh – L3MBTL1 (human) inhibition | AlphaScreen L3MBTL1–H3K9me1 peptide binding | 230,000 tested, 0.66% active | Q9Y468 | Potency, µM (titrated, usually from 57.1 µM), most hits filed as inhibitors; further: nearly all actives have a fitted effect of over 60% in size
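Displacement of a biotinylated histone H3(1-15) peptide monomethylated at Lys9 (75 nM) from L3MBTL1 (50 nM) was measured by AlphaScreen after a 30 min room-temperature compound incubation; cefsulodin titration served as intraplate control.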
A number is an active result; . = inactive; ? = inconclusive; / = no result given; [ ] = remark or other dose. Hits are enriched below; roughly 12% of the tested compounds scored in any of these assays. The call rests on the fitted dose curve; in most records, active means well fitted curve in the direction sought with a large enough effect; inconclusive means small, poorly fitted or top-dose-only effect, or another doubt; inactive means no such curve, though single readings can be large; an effect the other way counts as inactive or inconclusive.

SMILES	Sfp PPTase inh	JMJD2A Tudor	HP1b binding inh	G9a block	BAZ2B inh	L3MBTL1 inh
O=C(CN1CC(=O)Oc2ccccc21)OCC(=O)c1ccccc1	?	20µM	.	?	13µM	/
CCCCC1=CC2=C(c3ccco3)C(=O)C(C)(OC(=O)c3ccc(OC)cc3)C(=O)C2=CN1Cc1ccc2c(c1)OCO2 (stereo not drawn)	?	.	?	?	.	/
COc1ccc(NC(=O)c2c(NC(=O)CNCC(C)C)sc3c2CCC3)c(OC)c1	?	.	.	/	.	.
CCc1ccc(CNC(=O)C2CCN(S(=O)(=O)N3CC(C)CC(C)C3)CC2)cc1 (stereo not drawn)	.	.	.	.	50µM	/
COc1ccccc1CNc1nc2c(S(=O)(=O)c3ccc(C)c(C)c3)nnn2c2ccc(Cl)cc12	/	.	.	.	.	/
CC(C)c1ccc(S(=O)(=O)c2cn(CC(=O)Nc3ccc(F)cc3)c3ccccc3c2=O)cc1	/	.	.	.	.	/
CN(C)c1oc(-c2ccccc2Cl)nc1C#N	.	.	.	?	?	/
COc1ccc(N2CC(NC(=O)COc3ccc(F)cc3)CC2=O)cc1OC (stereo not drawn)	/	.	.	.	.	/
CCCCC(=O)Nc1cccc(-c2nc3ccccc3s2)c1	/	.	.	?	.	/
O=C(Oc1cccc(C(=O)N2CCOCC2)c1)c1ccc(Br)cc1	.	.	.	.	.	.
COc1ccc(-c2c(C#N)c(N)nc3c2CCCCCC3)cc1OC	.	.	.	.	.	/
COc1cccc(/C=C2/CCC(CN(C)C)C2=O)c1 (stereo not drawn)	/	79.4µM	?	/	/	/
O=C(COc1ccc(-c2nnco2)cc1)Nc1ccc(F)c(Cl)c1	/	.	.	/	/	.
CCCCCc1ccc(OCCC[n+]2ccccc2)c(CCCCC)c1	15.8µM	.	.	/	.	.
Cc1ccc(N2CCN(S(=O)(=O)c3nnc(NC(=O)c4ccco4)s3)CC2)cc1	.	.	.	28.2µM	.	.
CCOc1ccc(NC(=O)/C(C=Nc2ccccc2)=C(\C)O)cc1	.	?	.	45µM	.	/
COc1cccc(CNCCSc2nnnn2-c2ccccc2)c1OC	/	.	.	.	.	/
O=C(C1CCN(Cc2ccccc2)CC1)N1CCN(C/C=C/c2ccccc2)CC1	.	?	?	14µM	?	.
Cc1ccc2occ(CC(=O)Nc3c(C(=O)Nc4ccc(Cl)cc4)oc4ccccc34)c2c1	/	.	.	.	.	/
O=C1CSC(=S)N1/N=C/c1ccc2c(c1)OCCO2	.	?	.	?	?	/
COc1ccc(CNC(=O)Cc2c(C)c3cc4c(C)coc4c(C)c3oc2=O)cc1	/	.	.	.	.	/
Cc1cc(C(=O)OCC(=O)Nc2ccc(F)cc2[N+](=O)[O-])c2ccccc2n1	.	.	.	.	.	.
CC(=O)N1c2ccccc2NC2=C(C(=O)CCC2)C1c1ccco1 (stereo not drawn)	25.1µM	.	.	?	?	.
O=C(N/N=C/c1cc([N+](=O)[O-])ccc1O)c1ccncc1	.	22.4µM	.	/	10µM	?
COc1ccc(CNC(=O)c2cc3c(=O)n(Cc4cccs4)ccc3nc2C)cc1	/	.	.	.	.	/
SMILES	Sfp PPTase inh	JMJD2A Tudor	HP1b binding inh	G9a block	BAZ2B inh	L3MBTL1 inh
COc1ccc(NC(=O)c2c(OC)cccc2OC)c(OC)c1	.	56.2µM	?	?	50.1µM	/
COc1cccc(C(Nc2ccccn2)c2oc(CO)cc(=O)c2O)c1 (stereo not drawn)	4.47µM	44.7µM	?	1.26µM	79.4µM	/
O=C1NC(=O)C(c2ccc(Cl)cc2Cl)N1 (stereo not drawn)	/	.	.	/	/	/
COc1cccc(CNCc2ccccn2)c1OC	.	56µM	.	.	?	?
CCC(=O)NC(=S)NNC(=O)c1ccc([N+](=O)[O-])cc1	79µM	79µM	.	?	.	.
Cc1ccc(S(=O)(=O)NC(C)C(=O)NC2CC2)cc1 (stereo not drawn)	.	.	.	79.4µM	.	/
CC1=NN(C(=S)Nc2ccccc2)C(C)(C)C1	?	.	.	31.6µM	.	.
CCOc1ccccc1C(=O)N1CC(=O)Nc2ccc(Cl)cc2C1c1ccccc1 (stereo not drawn)	/	.	.	?	?	/
COc1cc(/C=C/C(=O)O)cc(S(=O)(=O)N2CCc3ccccc3C2)c1OC	.	.	.	89.1µM	.	.
O=C(CSc1nccn1Cc1ccc(F)cc1)NCc1ccc(F)cc1	/	.	.	.	.	/
C/C(Cn1cnc([N+](=O)[O-])n1)=N\NC(=O)c1ccc(F)cc1	.	.	.	20µM	.	.
COC(=O)C1C2C=CC3(CN(Cc4ccco4)C(=O)C13)O2 (stereo not drawn)	12.6µM	.	.	?	.	.[11.4 µM]
COc1cc(C(=O)NNC(=S)Nc2ccc(S(N)(=O)=O)cc2)cc(OC)c1OC	13µM	.[11.4 µM]	.	8.9µM	.	.
Cc1cc(-n2c(C)cc(C(=S)N3CCOCC3)c2C)ccc1Br	.	?	?	12.6µM	44.7µM	.
CCOC(=O)C1CCCCN1Cc1ccc(F)cc1 (stereo not drawn)	.	4.5µM	?	10µM	50µM	/
CN1CCN(c2nc3ccccc3nc2C(C#N)S(=O)(=O)c2ccccc2)CC1 (stereo not drawn)	.	.	.	/	.	/
CN(c1ccc(O)cc1)c1nc(-c2ccccc2)cs1	.	.	.	?	50µM	.
CC1=C(CC(=O)c2ccccc2)C(=O)c2ccccc2C1=O	.	35.5µM	?	31.6µM	22.4µM	?
CCc1ccc2c(c1)/C(=C/C(=O)c1cccs1)C(=O)N2	44.7µM	12.6µM	.	11.2µM	11.2µM	.
C=CCOc1cccc(C2C(C(=O)c3ccc(C)o3)=C(O)C(=O)N2Cc2ccncc2)c1 (stereo not drawn)	.	.[11.4 µM]	.	?	.	.
O=C(O)CN1C2=NCCCN2c2ccccc21	.	.	.	?	.	.
CCN(CC)CCCN1C(=O)C(O)=C(C(=O)c2ccc(C)o2)C1c1ccc(C)o1 (stereo not drawn)	.	?	.	20µM	.	.
O=C(O)C1CCCCC1C(=O)Nc1ccc(S(=O)(=O)N2CCOCC2)cc1 (stereo not drawn)	/	56.2µM	.	/	/	/
CC[n+]1c(/C=C/C=C/N(C(C)=O)c2ccccc2)sc2ccccc21	50µM	79µM	.	.[0.501 µM]	28µM	.
